Compound activity: PubChem, National Center for Advancing Translational Sciences (NCATS)
In the library only some 2.4% were active in any assay of this set; here they are far more common.
D2 PAM-1: positive allosteric modulators of human D2 dopamine receptor; P14416; HEK293 T-REx D2, calcium flux, EC20 dopamine potentiation; potentiation, % at 10 µM; 0.34% of 340,000 active;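 active = potentiation over 3 SD above the plate norm, cut at about 30% in these data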
Target sequence (P14416 whole entry, looked up): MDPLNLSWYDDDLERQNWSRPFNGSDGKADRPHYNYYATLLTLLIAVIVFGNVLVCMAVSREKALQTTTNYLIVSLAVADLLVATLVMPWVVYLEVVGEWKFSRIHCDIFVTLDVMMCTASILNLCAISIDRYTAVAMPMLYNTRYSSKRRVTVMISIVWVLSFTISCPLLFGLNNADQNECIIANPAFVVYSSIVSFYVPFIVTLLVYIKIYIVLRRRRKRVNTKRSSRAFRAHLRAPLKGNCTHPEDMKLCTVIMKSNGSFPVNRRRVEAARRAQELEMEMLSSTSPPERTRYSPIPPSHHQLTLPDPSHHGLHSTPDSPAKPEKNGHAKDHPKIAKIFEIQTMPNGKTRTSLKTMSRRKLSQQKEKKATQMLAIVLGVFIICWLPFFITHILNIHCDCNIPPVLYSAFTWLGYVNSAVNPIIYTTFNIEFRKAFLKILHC
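Tetracycline-induced Hek293 Trex D2 cells, force-coupled to calcium, loaded with no-wash calcium dye. Compound added with 180 s kinetic read for agonism, then EC20 dopamine and a further 180 s read for potentiation.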
D2 PAM-2: positive allosteric modulators of human D2 dopamine receptor; DiscoveRx D2 beta-arrestin cells, luminescence, 90 min; 100% = 57 uM dopamine signal; potentiation, % (concentration not given with the values); 0.23% of 360,000 active; AID 624464; in the data active = potentiation above about 50%
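PathHunter beta-arrestin assay in DiscoveRx D2 cells. Compounds were added with an EC20 of dopamine (50 nM final) for 90 min at 37 deg C. Luminescence was read 1 h after detection reagent, with 57 uM dopamine as the EC100 control.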
B2AR arrestin: recruits beta-arrestin to the human beta2-adrenergic receptor; P07550; 0.02% of 330,000 active; AID 492947; Potency, µM (series often up to 46.1 µM), most hits filed as activators; beta-arrestin recruitment to beta2AR, cell-based reporter; active = well fitted activation curve with a large enough effect; also: nearly all actives have a fitted effect of over 65% in size
D2 antag: antagonists of human D2 dopamine receptor | P14416 | HEK293 TREx D2 cells, calcium flux, dopamine EC80 | inhibition, % at 10 µM | 2% of 340,000 active | AID 485344; in the data active = inhibition above about 30%; inactive = below that, where a call was filed
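Measurement of antagonist activity uses fluorescent calcium dye in inducible HEK293 T-REx D2 cells: 10 s baseline, compound addition with 180 s read, EC80 dopamine addition with a further 180 s read.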
D2 ag-1: agonists of human D2 dopamine receptor (beta-arrestin); P14416; activation, % (concentration not given with the values); DiscoveRx PathHunter D2 beta-arrestin, luminescence, 90 min; 100% = 57 uM dopamine signal; 0.084% of 360,000 active; in the data active = activation above about 40%
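DiscoveRx PathHunter D2 beta-arrestin cells (2,100/well) attached overnight, then compound-stimulated 90 min at 37 C in HBSS/10 mM HEPES/0.1% Tween-20 buffer; beta-galactosidase complementation read by luminescence after 1 h at ambient temperature. Dopamine 57 uM final (EC100) as control.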
D2 ag-2: agonists of human D2 dopamine receptor | P14416 | HEK293 T-REx D2 cells, calcium flux agonist mode | activation, % at 2 µM | 0.53% of 340,000 active;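 active = activation over 3 SD above normal in the single-dose calcium agonist read, cut at about 30% in these data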
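Tetracycline-induced HEK293 T-REx cells with force-coupled D2 receptor, plated overnight at 30 C, loaded with no-wash calcium dye. After a 10 s baseline, compound was pin-added and calcium flux read kinetically for 180 s; calcium rises flagged agonists.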
Numbers stand for hits; ! = not confirmed by another sample.

How did CCCC(=O)Nc1ccc(Oc2ccc(NC(=O)CCC)cc2)cc1 do in these assays?
D2 PAM-1: 35; D2 PAM-2: inactive; B2AR arrestin: inactive; D2 antag: inactive; D2 ag-1: inactive; D2 ag-2: inactive

What do the screens show for `Cc1ccc(C=C(C#N)C(=O)c2ccccc2)cc1`?
D2 PAM-2: inactive; D2 ag-1: inactive

How did C=C(C)COc1ccc(-c2[nH]ncc2-c2ccccc2)c(O)c1 do in these assays?
D2 PAM-1: inactive; D2 PAM-2: 84; B2AR arrestin: inactive; D2 antag: inactive; D2 ag-1: inactive; D2 ag-2: inactive

Results for CN1C(=O)/C(=C/c2cc(C(C)(C)C)c(O)c(C(C)(C)C)c2)NC1=S ?
D2 PAM-1: inactive; D2 PAM-2: 52; B2AR arrestin: inactive; D2 antag: inactive; D2 ag-1: inconclusive; D2 ag-2: inactive

What do the screens show for `O=[N+]([O-])c1ccc(C2=NN(c3ccccc3)C(c3ccco3)C2)cc1` (centres undefined)?
D2 PAM-1: inactive; D2 PAM-2: inactive; B2AR arrestin: inactive; D2 antag: inactive; D2 ag-1: inactive; D2 ag-2: 56

Results for CC(=O)c1c(C)[nH]c(C(=O)CSc2nnc(NC3CC3)s2)c1C ?
D2 PAM-1: inactive; D2 PAM-2: inactive; B2AR arrestin: inactive; D2 antag: inactive; D2 ag-1: inactive; D2 ag-2: inactive

Results for Cc1cc(C)c2nc(-c3ccccn3)cc(C(=O)NCc3cc(C)n(C)n3)c2c1 ?
D2 PAM-1: inactive; D2 PAM-2: inactive; B2AR arrestin: inactive; D2 antag: 35; D2 ag-1: inactive; D2 ag-2: inactive

Results for CN(C)S(=O)(=O)N(CC(=O)NCCSCc1ccccc1)c1ccccc1 ?
D2 PAM-1: 85!; D2 PAM-2: inactive; B2AR arrestin: inactive; D2 antag: inactive; D2 ag-1: inactive; D2 ag-2: inactive

How did COc1ccccc1C1CCN(Cc2ccc3ccccc3c2)CC1 do in these assays?
D2 PAM-1: inactive; D2 PAM-2: inactive; B2AR arrestin: inactive; D2 antag: 85; D2 ag-1: inactive; D2 ag-2: inactive

Results for O=C(Nc1nccs1)C1CC(=O)N(Cc2ccco2)C1 (centres undefined) ?
D2 PAM-1: 46; D2 PAM-2: inactive; B2AR arrestin: inactive; D2 antag: inactive; D2 ag-1: inactive; D2 ag-2: inactive

How did O=C(N/N=C/c1cccc([N+](=O)[O-])c1)c1cc2ccccc2o1 do in these assays?
D2 PAM-1: inactive; D2 PAM-2: inactive; B2AR arrestin: inactive; D2 antag: 32.9; D2 ag-1: inactive; D2 ag-2: inactive

Results for Cc1ccc(Cl)cc1NC(=O)CN1C(=O)NC(C)(C2CC2)C1=O (centres undefined) ?
D2 PAM-2: inactive; B2AR arrestin: inactive; D2 ag-1: inactive

How did O=C(N/N=C/c1ccc([N+](=O)[O-])o1)c1ccc2c(c1)OCO2 do in these assays?
D2 PAM-1: inactive; D2 PAM-2: inactive; B2AR arrestin: inactive; D2 antag: inactive; D2 ag-1: inactive; D2 ag-2: inactive

Results for Cc1ccc(Cc2cnc(NC(=O)C3Cc4ccc(C)cc4C(=O)O3)s2)cc1 (centres undefined) ?
D2 PAM-1: inactive; D2 ag-2: inactive

How did N#Cc1ccsc1NC(=O)CN1CCN(c2ccc(O)cc2)CC1 do in these assays?
D2 PAM-1: inactive; D2 PAM-2: inconclusive; B2AR arrestin: inactive; D2 antag: inactive; D2 ag-1: inactive; D2 ag-2: inactive

Results for Cc1cc(C)c(C#N)c(SCc2ccccc2C)n1 ?
D2 PAM-1: inactive; D2 PAM-2: inactive; B2AR arrestin: inactive; D2 antag: 34; D2 ag-1: inactive; D2 ag-2: inactive

Results for Cc1ccccc1N=Cc1cc2c(cc1O)OC(N)=C(C#N)C2c1ccccc1 (centres undefined) ?
D2 PAM-1: inactive; D2 PAM-2: inactive; B2AR arrestin: inactive; D2 antag: 33; D2 ag-1: inactive; D2 ag-2: inactive

How did CCOC(=O)c1c(NC(=O)CC2Nc3cc(C)c(C)cc3NC2=O)sc(C)c1C (centres undefined) do in these assays?
D2 PAM-1: inactive; D2 PAM-2: inactive; B2AR arrestin: inactive; D2 antag: inactive; D2 ag-1: inactive; D2 ag-2: inactive

How did Clc1ccccc1-c1cccc2nccn12 do in these assays?
D2 PAM-2: inactive; D2 ag-1: inactive
